In PubChem BioAssay (Tox21):
Records with an inconclusive call do not appear. The source made the active and inactive calls. Unless noted, calls follow the shape of the dose curve; as a rule, active = well fitted curve in the direction sought with a large enough effect in the repeat runs; inconclusive = weak or mixed curves; inactive = no such curve, though single readings can be large; an effect the other way counts as inactive or inconclusive.

How the values were obtained:
[1] = qHTS assay to identify small molecule antagonists of the TGF-beta/Smad signaling pathway - cell viability counter screen (AID 1346824); also: nearly all actives have a fitted effect of over 50% in size
Method in brief: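 SBE-bla HEK 293T cells were plated overnight at 37 C, then given compounds in DMSO plus TGF-beta1 (added as 0.25 ng/mL solution) for 5 hr. After the bla read, CellTiter-Glo was added to the same wells and luminescence read after 30 min at room temperature.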

[2] = qHTS assay to identify small molecule agonists of the TGF-beta/Smad signaling pathway - cell viability counter screen (AID 1346829); also: top concentration of the series differs between compounds; nearly all actives have a fitted effect of over 45% in size
Method in brief: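 In parallel with the Smad reporter read, viability of HEK 293T cells stably carrying SBE-bla is quantified by ATP luminescence following 5 hr compound treatment.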

[3] = qHTS assay to identify small molecule agonists of the TGF-beta/Smad signaling pathway (AID 1346859; active = well fitted activation curve with a large enough effect in the signal ratio in the repeat runs, not every such curve was filed as active; the % refers to the signal ratio; also: series mostly up to about 77 µM)
Method in brief: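 Reporter line: HEK 293T with stably integrated SBE-controlled beta-lactamase. Compound exposure lasts 5 hr at 37 C and 5% CO2; substrate loading follows for 2 hr at room temperature, with emission read at 460 and 530 nm.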

[4] = biological target: Thyrotropin-releasing hormone receptor (Homo sapiens) (UniProt P34981); test: qHTS assay to identify small molecule antagonists of the thyrotropin-releasing hormone receptor (TRHR) signaling pathway (AID 1346877; active = well fitted inhibition curve with a large enough effect in the repeat runs, not every such curve was filed as active; also: series mostly up to about 51 µM)
Method in brief: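 Overnight-plated (18 h, 37 °C) HEK293 cells expressing TRHR were dye-loaded 2 h, treated with compound, then stimulated with TRH at 1 nM final. Fluorescence intensity was captured every second for 3 min.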

[5] = biological target: Thyrotropin-releasing hormone receptor (Homo sapiens) (UniProt P34981); test: qHTS assay to identify small molecule agonists of the thyrotropin-releasing hormone receptor (TRHR) signaling pathway (AID 1346891; calls by dose curve;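 also: HEK293 cells expressing TRHR with calcium dye readout; series mostly up to about 58 µM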)
Method in brief: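 Cells: TRHR-Hek293, seeded and incubated 18 h. Dye loading: 2 h at 37 °C. Compound added from DMSO stock by pin tool. Read-out: kinetic calcium fluorescence over 3 min.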

[6] = Human pregnane X receptor (PXR) small molecule agonists, qHTS cell viability counter screen (AID 1346977); also: nearly all actives have a fitted effect of over 50% in size
Method in brief: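 Cytotoxicity counter screen run in the same wells as the PXR luciferase assay, using PXR-Luc HepG2 cells in charcoal-stripped serum medium. Viability: CellTiter-Fluor fluorescence after 24hr compound treatment.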

[7] = Caspase-3/7 induction in HepG2 cells by small molecules, qHTS assay (AID 1346978); also: nearly all actives have a fitted effect of over 15% in size
Method in brief: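 Wild-type HepG2 cells (2,000/well) were settled 5 h at 37 C, 5% CO2, then exposed to compounds in DMSO for 17 h. Caspase-3/7 activity was read by luminescence 30 min after adding Caspase-Glo 3/7 reagent at room temperature.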

[8] = Caspase-3/7 induction in CHO-K1 cells by small molecules, qHTS cell viability counter screen (AID 1346979); also: nearly all actives have a fitted effect of over 35% in size
Method in brief: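 Cytotoxicity counter screen run in parallel with the caspase-3/7 assay: CHO-K1 cells, 16hr compound treatment at 37C, then CellTiter-Fluor for 1hr before fluorescence reading.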

[9] = Caspase-3/7 induction in CHO-K1 cells by small molecules, qHTS assay (AID 1346980); also: nearly all actives have a fitted effect of over 15% in size
Method in brief: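 Wild-type cells were seeded at 1,500 per well and settled 5 hr at 37 C, 5% CO2, then exposed to DMSO-dissolved compounds for 17 hr. Caspase-Glo 3/7 reagent was added, and luminescence was read after 30min at room temperature.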

[10] = Caspase-3/7 induction in HepG2 cells by small molecules, qHTS cell viability counter screen (AID 1346981); also: series mostly up to about 92 µM; nearly all actives have a fitted effect of over 30% in size
Method in brief: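 Treatment of HepG2 cells with DMSO-delivered compounds ran 16 hr at 37 C following a 5-hr pre-incubation of 2,000 cells/well. CellTiter-Fluor fluorescence, read after 1 hr, served as the viability measure in a qHTS format.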
% is scaled to controls: 0 for no effect and ±100 for the full control effect.

Sequence of Thyrotropin-releasing hormone receptor (Homo sapiens) (P34981 whole entry, looked up): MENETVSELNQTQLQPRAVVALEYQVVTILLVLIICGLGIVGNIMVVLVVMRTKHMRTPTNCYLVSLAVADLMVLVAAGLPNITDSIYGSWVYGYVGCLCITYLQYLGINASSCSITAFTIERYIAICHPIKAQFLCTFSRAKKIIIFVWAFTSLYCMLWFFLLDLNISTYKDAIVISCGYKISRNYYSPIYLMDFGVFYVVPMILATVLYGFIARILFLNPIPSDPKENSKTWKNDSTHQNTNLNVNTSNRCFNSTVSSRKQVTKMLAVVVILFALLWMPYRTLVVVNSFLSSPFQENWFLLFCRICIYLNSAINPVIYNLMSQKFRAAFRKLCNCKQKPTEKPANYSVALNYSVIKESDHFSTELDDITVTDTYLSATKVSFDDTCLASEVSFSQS

CC(=O)CC(=O)OC(C)(C)C
inactive: outcome [1] | outcome [2] | outcome [3] | outcome [4] | outcome [5] | outcome [6] | outcome [7] | Potency [8] | outcome [9] | outcome [10]

COC(=O)CCCCC(CCSS/C(CCO)=C(\C)N(C=O)Cc1cnc(C)nc1N)SC(C)=O (centres undefined)
inactive: outcome [1] | outcome [2] | outcome [3] | outcome [4] | outcome [5] | outcome [6] | outcome [7] | Potency [8] | outcome [9] | outcome [10]

CC(=O)OC1CCCCC1C(C)(C)C (centres undefined)
inactive: outcome [1] | outcome [2] | outcome [3] | outcome [4] | outcome [5] | outcome [6] | outcome [7] | Potency [8] | outcome [9] | outcome [10]

COS(=O)(=O)O
inactive: outcome [1] | outcome [2] | outcome [3] | outcome [4] | outcome [5] | outcome [6] | outcome [7] | Potency [8] | outcome [9] | outcome [10]

COc1ccc2c(c1)c1c3n2CCN(C)C3=NCC1
inactive: outcome [1] | outcome [2] | outcome [3] | outcome [4] | outcome [5] | outcome [6] | outcome [7] | Potency [8] | outcome [9] | outcome [10]

CC(=O)Nc1ccc(OC(=O)c2ccccc2OC(C)=O)cc1
inactive: outcome [1] | outcome [2] | outcome [3] | outcome [4] | outcome [5] | outcome [6] | outcome [7] | Potency [8] | outcome [9] | outcome [10]

OCCN1CCOCC1
inactive: outcome [1] | outcome [2] | outcome [3] | outcome [4] | outcome [5] | outcome [6] | outcome [7] | Potency [8] | outcome [9] | outcome [10]

COC(=O)c1ccccc1C(=O)O
inactive: outcome [1] | outcome [2] | outcome [3] | outcome [4] | outcome [5] | outcome [6] | outcome [7] | Potency [8] | outcome [9] | outcome [10]

CCOc1cccc(N)c1
inactive: outcome [1] | outcome [2] | outcome [3] | outcome [4] | outcome [5] | outcome [6] | outcome [7] | outcome [9] | outcome [10]

CC(C)NC(=O)c1ccc(C=O)cc1
inactive: outcome [1] | outcome [2] | outcome [3] | outcome [4] | outcome [5] | outcome [6] | outcome [7] | Potency [8] | outcome [9] | outcome [10]

CCC(C)C(C)=O (centres undefined)
inactive: outcome [1] | outcome [2] | outcome [3] | outcome [4] | outcome [5] | outcome [6] | outcome [7] | outcome [9] | outcome [10]

CCCCCCCCCCCCCCC(=O)NC(CO)CCCCCCCCCCCCCC (centres undefined)
inactive: outcome [1] | outcome [2] | outcome [3] | outcome [4] | outcome [5] | outcome [6] | outcome [7] | outcome [9] | outcome [10]

NCc1ccc(S(N)(=O)=O)cc1
inactive: outcome [1] | outcome [2] | outcome [3] | outcome [4] | outcome [5] | outcome [6] | outcome [7] | Potency [8] | outcome [9] | outcome [10]

CCOc1ccccc1OCC1CNCCO1 (centres undefined)
inactive: outcome [1] | outcome [2] | outcome [3] | outcome [4] | outcome [5] | outcome [6] | outcome [7] | outcome [9] | outcome [10]

CC(C)c1ccc(C=O)cc1
inactive: outcome [1] | outcome [2] | outcome [3] | outcome [4] | outcome [5] | outcome [6] | outcome [7] | outcome [9] | outcome [10]

CC(=O)CC(=O)Nc1ccc(C)cc1C
inactive: outcome [1] | outcome [2] | outcome [3] | outcome [4] | outcome [5] | outcome [6] | outcome [7] | outcome [9] | outcome [10]

C[Si]1(C)O[Si](C)(C)O[Si](C)(C)O[Si](C)(C)O[Si](C)(C)O1
inactive: outcome [1] | outcome [2] | outcome [3] | outcome [4] | outcome [5] | outcome [6] | outcome [7] | Potency [8] | outcome [9] | outcome [10]

CC(=O)CCc1ccc(OC(C)=O)cc1
inactive: outcome [1] | outcome [2] | outcome [3] | outcome [4] | outcome [5] | outcome [6] | outcome [7] | Potency [8] | outcome [9] | outcome [10]

N[C@@H](Cc1ccc(O)cc1)C(=O)O
inactive: viability change, negative = cytotoxic [1] -8.39% [at 6.97 µM] | activity change, negative = cytotoxicity [2] 9.15% [at 6.97 µM] | activation [3] 4.2% [at 6.97 µM] | activity, negative = inhibition [4] -2.4% [at 4.65 µM] | activation [5] -0.36% [at 5.23 µM] | activity change, negative = cytotoxicity [6] -1.74% [at 8.39 µM] | caspase activation [7] -1.72% [at 8.39 µM] | caspase-3/7 activation [9] -1.08% [at 8.39 µM] | activity change, negative = cytotoxicity [10] -1.35% [at 8.39 µM]

Cn1nnc2c(C(N)=O)ncn2c1=O
inactive: outcome [1] | outcome [2] | outcome [3] | outcome [4] | outcome [5] | outcome [6] | outcome [7] | outcome [9] | outcome [10]

CCC[C@@H]1C[C@@H](C(=O)N[C@@H]([C@H]2O[C@H](SC)[C@H](O)[C@@H](O)[C@H]2O)[C@@H](C)O)N(C)C1
inactive: outcome [1] | outcome [2] | outcome [3] | outcome [4] | outcome [5] | outcome [6] | outcome [7] | outcome [9] | outcome [10]

[O-][n+]1cccc(/C(Cl)=N/OC[C@@H](O)CN2CCCCC2)c1
inactive: outcome [1] | outcome [2] | outcome [3] | outcome [4] | outcome [5] | outcome [6] | outcome [7] | Potency [8] | outcome [9] | outcome [10]

CCCCOC(=O)[C@H](C)O
inactive: outcome [1] | outcome [2] | outcome [3] | outcome [4] | outcome [5] | outcome [6] | outcome [7] | Potency [8] | outcome [9] | outcome [10]

COCCc1ccccn1
inactive: outcome [1] | outcome [2] | outcome [3] | outcome [4] | outcome [5] | outcome [6] | outcome [7] | outcome [9] | outcome [10]

CC(=O)C1C(=O)C=C(C)OC1=O (centres undefined)
inactive: outcome [1] | outcome [2] | outcome [3] | outcome [4] | outcome [5] | outcome [6] | outcome [7] | outcome [9] | outcome [10]
